FMDV antiviral – High Throughput Screening for Foot and Mouth Disease Virus Antivirals; FMDV antiviral cell-based qHTS; Potency, µM (series often up to 57.9 µM), most hits filed as inhibitors; AID 1159524, 2015; 410,000 compounds, 1.2% hits; calls by dose curve; tested in HEK293T cells; further: read-out not given here; nearly all actives have a fitted effect of over 45% in size
LASV entry inh – qHTS for Inhibitors of binding or entry into cells for Lassa Virus; Lassa virus pseudotype entry inhibition, cell reporter; Potency, µM (series often up to 37.9 µM), usual class: inhibitors; 300,000 compounds, 1.2% hits; AID 540256, 2011; calls by dose curve; tested in HEK293 cells; further: nearly all actives have a fitted effect of over 50% in size
HCMV inh – qHTS Assay for inhibitors of the human cytomegalovirus (HCMV); 410,000 compounds, 4.5% hits; HFF cells, HCMV-luciferase reporter, 72 h; hits give low values; activity change, negative = inhibition, % at 57.5 µM; in the data active means activity change below about -60%; inconclusive means no clear call, values can overlap the other calls; inactive means above about -39%
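Luciferase read-out from HCMV-luciferase-infected HFFs (MOI 1 PFU/cell) 72 h post infection at 37C; compounds added after 16 h cell attachment; activity normalized between buffer-only basal and Salinomycin (10uM) inhibitor controls.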
MARV entry inh – qHTS for inhibitors of binding or entry into cells for Marburg Virus | Marburg virus pseudotyped entry inhibition, cell reporter | Potency, µM (highest dose often 37.8 µM), usual class: inhibitors | 300,000 compounds, 1.8% hits | AID 540276, 2011; calls by dose curve; tested in HEK293 cells
Of the large screens only hits and unclear results are named; the others gave an inactive call. The list is not random: actives were taken first. Their share in the collection is about 6.2%.

COc1ccc(C(=O)N2CCN(c3ccc(NC(=O)c4ccco4)cc3)CC2)cc1	HCMV inh -76
O=C(NCc1cccnc1)c1cc(C2CCCCN2S(=O)(=O)c2ccc(F)cc2F)on1 (stereo unspecified)	none (no result: LASV entry inh, MARV entry inh)
O=S(=O)(c1ccc(NC(=S)N/N=C/c2c3ccccc3cc3ccccc23)cc1)N1CCOCC1	HCMV inh -94.7 (no result: LASV entry inh, MARV entry inh)
COc1cccc(NC(=O)Cn2c(=O)n(Cc3ccc(C(=O)NCc4ccc(C)cc4)cc3)c(=O)c3ccccc32)c1	LASV entry inh inconclusive, MARV entry inh inconclusive
CCOCCCNC(=O)c1cc(Cl)c(NC(=O)C2=C(C)OCCS2)cc1OC	LASV entry inh inconclusive, HCMV inh -80
CC(C)(C)S(=O)(=O)/C(C#N)=N/Nc1ccc(Cl)cc1	FMDV antiviral inconclusive, LASV entry inh inconclusive, HCMV inh -82.4
Cc1cccc(C(=O)Nc2nnc(S(=O)(=O)N(C)Cc3ccc(Cl)cc3)s2)c1	HCMV inh inconclusive (no result: MARV entry inh)
Cc1onc(-c2ccccc2)c1CNS(=O)(=O)c1cccc(Br)c1	HCMV inh -73, MARV entry inh inconclusive
CC(C)C(=O)Nc1cccc(C(=O)Nc2nnc(C(F)(F)F)s2)c1	MARV entry inh inconclusive
COc1cc(F)ccc1Oc1cccc2c1S(=O)(=O)N(C1CC1)C[C@@H](COCc1ccccc1)O2	LASV entry inh inconclusive (no result: FMDV antiviral, MARV entry inh)
COC(=O)C1=CN(Cc2cccs2)C=C(C(=O)OC)C1c1cccc(O)c1	LASV entry inh 7.08µM
CN(C)c1ccc(/C=C/c2cc[n+]([O-])cc2)cc1	none (no result: FMDV antiviral, LASV entry inh, HCMV inh)
COc1ccnc(Oc2ccc(F)cc2)c1C(=O)N/C=N/OCc1ccc(F)cc1Cl	MARV entry inh inconclusive (no result: FMDV antiviral)
CCOC(=O)N1CCc2c(sc3c2c(=O)n(Cc2ccccc2)c(=O)n3CC(=O)Nc2ccc(C)cc2C)C1	none
CCOC(=O)C1CCN(c2c([N+](=O)[O-])c(C(Cl)Cl)nn2-c2ccccc2)CC1	LASV entry inh 9.2µM (no result: FMDV antiviral)
CCOc1ccc(S(=O)(=O)N(CC(=O)NCc2ccccc2OC)c2ccccc2)cc1	FMDV antiviral inconclusive, LASV entry inh inconclusive, HCMV inh -62, MARV entry inh inconclusive
CNc1ccc(Br)cc(C(=O)/C=C/c2ccc(OC)cc2)c1=O	FMDV antiviral 16µM
NC(Cc1ccc(C(F)(F)F)cc1)c1csc(NC(=O)NCCc2ccccc2)n1 (stereo unspecified)	FMDV antiviral inconclusive, HCMV inh -101 (no result: LASV entry inh, MARV entry inh)
Cn1cnc(S(=O)(=O)N2CCCCC2c2cc(C(=O)Nc3cccc(C#N)c3)no2)c1 (stereo unspecified)	none (no result: LASV entry inh, MARV entry inh)
COc1ccc(CCN2C(=O)CN(C3CCCCCC3)C(=O)C2c2ccc(OC(C)C)c(OC)c2)cc1OC (stereo unspecified)	none (no result: MARV entry inh)
CCOC(=O)c1c(-c2ccccc2)csc1NC(=O)c1cc(-c2ccc(F)cc2)on1	none
CC(C)C[C@H]1CNC(=S)N1CC1CCCN1C[C@H](CC(C)C)N1C[C@H](Cc2ccc(O)cc2)N(CC2CCCCCC2)C1=S (stereo partly specified)	FMDV antiviral inconclusive, HCMV inh -102 (no result: LASV entry inh, MARV entry inh)
C=CCn1c(O)c(N=Nc2ccccc2)c2ccccc21	none
CCCCCCCC(=O)OC[C@H](CO)OC(=O)CCCCCCC	none (no result: LASV entry inh, HCMV inh, MARV entry inh)
O=C(NCCCN1CCN(c2ccc(F)cc2)CC1)c1ccc2nc(Cc3ccccc3)oc2c1	FMDV antiviral 11µM, HCMV inh inconclusive (no result: MARV entry inh)
COc1ccc(/C=C2/SC(=S)N(CCCC(=O)Nc3ccc(O)cc3)C2=O)cc1	HCMV inh -99.6 (no result: LASV entry inh, MARV entry inh)
Cc1ccc(C)c(N2CCN(C(=O)Cn3c(=O)c4cccn4c4ccc(F)cc43)CC2)c1	none (no result: MARV entry inh)
Cc1ccc(Sc2ncccc2COC(=O)Nc2ccccc2)cc1	LASV entry inh 16µM
CC(C)C[C@@H](CN1CCC[C@@H]1CN1C(=S)NC[C@@H]1Cc1ccccc1)N1C[C@H](Cc2ccc(O)cc2)N(CC2CCCCCC2)C1=S	none (no result: LASV entry inh, MARV entry inh)
CCCCn1c(NCc2ccccc2NS(=O)(=O)c2ccc(C)cc2)nc2ccccc21	LASV entry inh inconclusive, MARV entry inh 11.2µM
CC(C)CN(C(=O)COC(=O)c1ccc(-c2ccccc2)cc1)C1CCS(=O)(=O)C1 (stereo unspecified)	none
COc1cc(F)ccc1-c1csc(C(NC(C)=O)c2ccccc2)n1 (stereo unspecified)	none (no result: LASV entry inh, MARV entry inh)
COc1cccc(-n2c(=S)[nH]c3ccccc3c2=O)c1	none
C#CC[N+](C)(C)CCCCCCCCCCCC	FMDV antiviral 22µM, LASV entry inh inconclusive, HCMV inh -98, MARV entry inh inconclusive
c1ccc2sc(N3CCCN(Cc4nc(-c5cnccn5)no4)CC3)nc2c1	HCMV inh -78.6, MARV entry inh inconclusive
Cc1ccccc1-n1c(O)c(/C=C2/C(c3ccccc3)=Nc3ccccc32)c(=O)[nH]c1=O	FMDV antiviral 22.4µM, LASV entry inh inconclusive, MARV entry inh inconclusive
Cc1cc(C)cc(Oc2nc3c(C)cccn3c(=O)c2/C=C(\C#N)c2nc3ccccc3s2)c1	none
Cc1ccc(-c2cc(NC(=O)CCl)n(-c3ccccc3)n2)cc1	FMDV antiviral 22µM, HCMV inh -97
CSc1oc(-c2ccc(F)cc2)nc1S(=O)(=O)c1ccc(Br)cc1	LASV entry inh inconclusive
CCOc1ccccc1NC(=O)COC(=O)c1cc(C)oc1C	none
Cc1ccc(-n2ccnc(NCCc3ccc(S(N)(=O)=O)cc3)c2=O)cc1C	none (no result: MARV entry inh)
C/C(=N\NC(=O)C1COc2ccccc2O1)c1cccs1 (stereo unspecified)	HCMV inh -60 (no result: FMDV antiviral)
CCOc1ccc(Nc2oc(-c3ccc(Cl)cc3)nc2C#N)cc1	LASV entry inh 16µM, MARV entry inh 7.3µM
CCCCC(=O)NC(=S)Nc1nnn(CCC)n1	HCMV inh -98.2
Cc1ncc2c(c1CNC(=O)c1cncs1)CCN(C(=O)c1ccsc1)C2	none (no result: LASV entry inh, HCMV inh, MARV entry inh)
O=C(NCc1ccccc1Cl)c1ccc2c(c1)N(Cc1ccccc1)CCS2	MARV entry inh inconclusive
CC#CC[N+](C)(C)CCCCCCCCCCCC	FMDV antiviral 13µM, LASV entry inh inconclusive, HCMV inh -101, MARV entry inh 10µM
CC(C)C[C@@H](CN1CCCC1CN1C(=S)NC[C@@H]1Cc1ccc(O)cc1)N1C[C@H](Cc2ccc(O)cc2)N(CC2CCCCC2)C1=S (stereo partly specified)	FMDV antiviral inconclusive, HCMV inh -98 (no result: LASV entry inh, MARV entry inh)
COc1ccc(CN2C3CCCC2CC(NC(=O)Nc2cccc(C)c2)C3)cc1 (stereo unspecified)	LASV entry inh inconclusive, MARV entry inh 4.6µM
O=C(O)c1ccc(N2CCc3ccccc32)c([N+](=O)[O-])c1	none (no result: LASV entry inh, MARV entry inh)
O=C(Cc1ccc(Cl)c(Cl)c1)OCCN1CCCC1	none (no result: FMDV antiviral, LASV entry inh, HCMV inh)
CCC(=O)N=c1sc2cc(F)cc(F)c2n1C	HCMV inh -62 (no result: LASV entry inh, MARV entry inh)
O=C(CCN1C(=O)C2C3C=CC(C4CC34)C2C1=O)OCC(=O)c1ccccc1 (stereo unspecified)	HCMV inh -82.8
Cc1cccc(-c2nc(CN3CCCC(C(=O)NC4CCC(C)CC4)C3)c(C)o2)c1 (stereo unspecified)	MARV entry inh inconclusive
O=C(c1cccs1)c1no[n+]([O-])c1C(=O)c1cccs1	FMDV antiviral 16µM (no result: HCMV inh)
